These results are taken from PubChem BioAssay (NCATS).

Results filed as inconclusive are left out. Active and inactive are the calls of the source. The call rests on the fitted dose curve; in most records, active means well fitted inhibition curve with a large enough effect; inconclusive means small, poorly fitted or top-dose-only effect; inactive means flat fitted curve, though single readings scatter.

Holding throughout (assay): qHTS profiling for inhibitors of Plasmodium falciparum proliferation (AID 504749); further: nearly all actives have a fitted effect of over 60% in size
Common to all, as to conditions: P. falciparum in erythrocytes, SYBR Green DNA, 72 h; series mostly up to 28.7 µM
On the technique in general: qHTS replaces the single test concentration by a dilution series.

For one experiment, the system named is ATS189. The method in brief: (§1)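 Readout was DNA-dye fluorescence from lysed cultures, ex 485/em 535 nm. Parasitized red cells had grown 72 h with compound; data scaled between 0.29 uM artemisinin and DMSO wells and corrected using vehicle-only plates.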
For a further experiment, the system named is ATS95. The method in brief:
as §1

The next experiment has as its system C2A. The method in brief:
as §1

The next experiment concerns CP185. The method in brief: as §1
Another experiment has as its system CP191. The essentials:
as §1

The subject of another experiment is CP192. The essentials:
as §1

The subject of another experiment is CP194. The essentials:
as §1

The next experiment concerns CP201. The essentials:
as §1

The subject of another experiment is CP203. The method in brief:
as §1

The test system of a further experiment is CP211. The method in brief: as §1
A further experiment relates to CP215. The essentials: as §1
The next experiment concerns CP217. The method in brief:
as §1

A further experiment concerns CP237. The method in brief:
as §1

A further experiment deals with CP238. The method in brief:
as §1

The test system of a further experiment is CP247. The essentials: as §1
The next experiment relates to CP252. The essentials: as §1
Another experiment concerns CP256. The method in brief:
as §1

Another experiment concerns CP260. The method in brief:
as §1

The next experiment relates to CP262. The method in brief:
as §1

The next experiment deals with CP250. The method in brief:
as §1
Potency means the concentration at half of the fitted maximal effect.

`COc1cc(C(=O)N2CCCCCCC2)cc(OC)c1OC`: the Potency result in the experiment with ATS189, with ATS95, in the experiment with C2A, in the experiment with CP185, in the experiment with CP191 and with CP192 was “inactive” each time. Also, the Potency entry in the experiment on CP194, with CP201, in the experiment on CP203, in the experiment with CP211, with CP215 and in the experiment on CP217 was “inactive” each time. Further, the Potency entry in the experiment with CP237, with CP238, in the experiment on CP247, in the experiment on CP252, in the experiment on CP256 and with CP260 was “inactive” throughout. For the same compound, the Potency entry with CP262 was “inactive”.

For the compound `O=c1[nH]c(=O)n([C@H]2C[C@H](O)[C@@H](CO)O2)cc1F`, the Potency entry in the experiment on ATS189, in the experiment with ATS95, with C2A, in the experiment on CP185, with CP191 and with CP192 was “inactive” in each case. The Potency result in the experiment with CP194, in the experiment with CP201, with CP203, with CP211, with CP215 and with CP217 was “inactive” each time. Further, the Potency entry with CP237, with CP238, in the experiment on CP247, in the experiment with CP250, in the experiment on CP252 and in the experiment with CP256 was “inactive” throughout. Further, the Potency entry with CP260 and with CP262 was “inactive” throughout.

In the case of `CCN(CC)CCNc1ccc(CO)c2sc3ccccc3c(=O)c12`, the Potency in the experiment on ATS189 was 794 nM (active); with ATS95, 2000 nM (active); with C2A it was 794 nM (active); with CP185, 1000 nM (active); with CP191, 355 nM (active); with CP192 it was 1690 nM (active). The Potency in the experiment on CP194 was 3380 nM (active); in the experiment on CP201, 7570 nM (active); in the experiment with CP203, 4260 nM (active); in the experiment on CP211, 4260 nM (active); in the experiment with CP215 it was 4260 nM (active); in the experiment with CP217, 2820 nM (active). The Potency is 891 nM (active) with CP237; 1000 nM (active) in the experiment on CP238; 891 nM (active) with CP247; 1000 nM (active) in the experiment with CP250; 562 nM (active) with CP252; 1780 nM (active) in the experiment with CP256. For the same compound, the Potency with CP260 is 794 nM (active). Moreover, the Potency entry with CP262 is “inactive”.

On to `CCOc1ccc(NC(C)=O)cc1`, for which the Potency entry in the experiment on ATS189, in the experiment on ATS95, in the experiment with C2A, in the experiment with CP185, in the experiment with CP191 and with CP192 was “inactive” in each case. Further, the Potency entry in the experiment on CP194, in the experiment on CP201, in the experiment with CP203, in the experiment on CP211, with CP217 and in the experiment on CP237 was “inactive” in each case. Further, the Potency entry with CP238, in the experiment on CP247, in the experiment on CP250, in the experiment with CP252, in the experiment with CP256 and with CP260 was “inactive” each time. In addition, in the experiment on CP262, the Potency entry is “inactive”.

With `COc1ccc2c(c1)c1c3n2CCN(C)C3=NCC1`, the Potency result in the experiment on ATS189, in the experiment on ATS95, in the experiment on C2A, with CP185, in the experiment on CP191 and with CP192 was “inactive” throughout. In addition, the Potency entry with CP194, in the experiment with CP201, in the experiment on CP203, in the experiment with CP211, with CP215 and in the experiment on CP217 was “inactive” each time. The Potency result in the experiment with CP238, with CP247, with CP250, in the experiment with CP252, with CP256 and with CP260 was “inactive” throughout. The Potency result in the experiment with CP262 is “inactive”.

For the compound `O=C1C(CCS(=O)c2ccccc2)C(=O)N(c2ccccc2)N1c1ccccc1` (configuration not stated), the Potency result in the experiment with ATS189, with ATS95, in the experiment with C2A, with CP185, with CP191 and in the experiment with CP192 was “inactive” in each case. For the same compound, the Potency result in the experiment on CP194, in the experiment with CP201, in the experiment on CP203, in the experiment with CP211, in the experiment with CP217 and with CP237 was “inactive” throughout. Moreover, the Potency entry in the experiment with CP238, in the experiment on CP247, in the experiment with CP250, with CP252, in the experiment with CP256 and in the experiment on CP260 was “inactive” in each case. Also, the Potency entry in the experiment with CP262 is “inactive”.

Take `C=CCN1CCc2nc(N)sc2CC1`: the Potency result in the experiment on ATS189, with ATS95, with C2A, in the experiment with CP185, in the experiment on CP191 and with CP192 was “inactive” throughout. Moreover, the Potency result in the experiment with CP194, with CP201, in the experiment with CP203, in the experiment with CP211, with CP215 and with CP217 was “inactive” each time. Further, the Potency entry in the experiment on CP237, in the experiment on CP238, in the experiment with CP247, with CP250, in the experiment on CP252 and in the experiment on CP256 was “inactive” throughout. Besides, the Potency entry in the experiment on CP260 and with CP262 was “inactive” each time.

For the compound `O=C(O)C1(C(=O)O)CCC1.[NH2-].[NH2-].[Pt+2]`, the Potency result with ATS189, in the experiment with ATS95, in the experiment with C2A, in the experiment on CP185, with CP191 and with CP192 was “inactive” each time. For the same compound, the Potency entry with CP194, with CP201, with CP203, in the experiment on CP211, in the experiment with CP215 and in the experiment with CP217 was “inactive” in each case. In addition, the Potency result in the experiment with CP238, with CP247, with CP250, in the experiment with CP252, in the experiment on CP256 and in the experiment on CP262 was “inactive” throughout.

On to `O=S(=O)(O)c1ccc(O)cc1`, for which the Potency entry in the experiment with ATS189, with ATS95, in the experiment on C2A, in the experiment with CP185, with CP191 and with CP192 was “inactive” in each case. Besides, the Potency result in the experiment with CP194, with CP201, in the experiment with CP203, with CP211, with CP215 and in the experiment on CP217 was “inactive” throughout. For the same compound, the Potency entry in the experiment on CP237, with CP238, in the experiment with CP247, in the experiment on CP250, in the experiment on CP252 and with CP256 was “inactive” in each case. The Potency result in the experiment on CP260 and in the experiment with CP262 was “inactive” throughout.

Take `Cc1nc(-c2ccc(Cl)cc2)oc1COC(C)(C)C(=O)O`: the Potency result in the experiment with ATS189, in the experiment with ATS95, in the experiment on C2A, in the experiment on CP185, in the experiment on CP191 and in the experiment with CP192 was “inactive” throughout. The Potency entry with CP194, in the experiment with CP201, in the experiment with CP203, in the experiment on CP211, in the experiment with CP215 and with CP217 was “inactive” in each case. Further, the Potency result in the experiment on CP237, in the experiment on CP238, in the experiment with CP250, in the experiment on CP252, in the experiment with CP256 and with CP260 was “inactive” each time. Further, in the experiment with CP262, the Potency entry was “inactive”.

For the compound `CCc1ccc(C(=O)C(C)CN2CCCCC2)cc1` (configuration not stated), the Potency result with ATS189, with ATS95, with C2A, in the experiment with CP185, in the experiment with CP191 and in the experiment on CP192 was “inactive” throughout. Further, the Potency result in the experiment with CP194, with CP201, with CP203, with CP211, in the experiment on CP215 and in the experiment with CP217 was “inactive” in each case. The Potency result in the experiment on CP237, in the experiment with CP238, in the experiment on CP247, in the experiment on CP250, with CP252 and in the experiment on CP256 was “inactive” each time. Besides, in the experiment on CP262, the Potency result was “inactive”.
